Source: PubChem BioAssay AID1159580 (chemical genetic matrix, 2015)
Where “and” joins values, the source holds several entries; their conditions need not be identical. Equal entries are not always repeated. In all, about 5,500 compounds went through this assay and about 2,000 (36%) were called active. Inconclusive results (about 18%) are left out. Cut-off read from the data, not from the text of the source: active = normalized growth mostly below about 0.91 (no sharp cut-off); inconclusive = no clear call, values can overlap the other calls; inactive = mostly above about 0.92. Some of the results follow.

Experiment: chemical genetic growth profiling, strain panel (AID 1159580);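 note: tested at 20 µM; growth read once vehicle control cultures reached saturation at 30 °C; 1 = growth at the plate median or of vehicle wells; lower values mean less growth of the strain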
Details: S. cerevisiae deletion strains, growth OD

Measured: normalized growth

CCN(Cc1ccncc1)C(=O)C(CO)c1ccccc1 (stereo unspecified)
inactive: locus YAL013W, strain DEP1, hits give low values 0.993 and 0.979 | locus YAL021C, strain ccr4, hits give low values 1.04 | locus YAL026C, strain drs2, hits give low values 1.03 | locus YAL030W, strain snc1, hits give low values 1.02 | locus YAL040C, strain CLN3, hits give low values 0.996 | locus YBL061C, strain skt5, hits give low values 1.02 | locus YBR009C, strain hhf1, hits give low values 1.03 | locus YBR021W, strain FUR4, hits give low values 1.01 | locus YBR023C, strain chs3, hits give low values 1.03 | locus YBR171W, strain sec66, hits give low values 1.04 | locus YBR229C, strain ROT2, hits give low values 0.996 | locus YBR231C, strain swc5, hits give low values 1.03 | locus YBR279W, strain paf1, hits give low values 1.01 | locus YCL011C, strain gbp2, hits give low values 1.02 | locus YCL016C, strain dcc1, hits give low values 1.03 | locus YCL029C, strain bik1, hits give low values 0.973 | locus YCL061C, strain MRC1 (second series), hits give low values 1.01 | locus YCL061C, strain MRC1, hits give low values 1.03 | locus YCL069W, strain vba3, hits give low values 1.03 | locus YCR088W, strain abp1, hits give low values 1.02 | locus YDL005C, strain med2, hits give low values 1.04 | locus YDL035C, strain GPR1, hits give low values 1 | locus YDL040C, strain nat1, hits give low values 1.02 | locus YDL074C, strain BRE1, hits give low values 0.989 | locus YDL101C, strain DUN1, hits give low values 0.987 | locus YDL134C, strain PPH21, hits give low values 0.999 | locus YDL185W, strain tfp1, hits give low values 0.964 | locus YDL192W, strain arf1, hits give low values 0.976 | locus YDR001C, strain nth1, hits give low values 1.02 | locus YDR069C, strain doa4, hits give low values 1.04 | locus YDR101C, strain arx1, hits give low values 0.985 | locus YDR137W, strain rgp1, hits give low values 1.07 | locus YDR150W, strain NUM1, hits give low values 0.994 | locus YDR159W, strain sac3, hits give low values 1.03 | locus YDR162C, strain NBP2, hits give low values 0.985 | locus YDR195W, strain ref2 1.02 | locus YDR297W, strain sur2, hits give low values 1.02 | locus YDR318W, strain mcm21, hits give low values 0.989 | locus YDR334W, strain swr1, hits give low values 1.03 | locus YDR335W, strain msn5, hits give low values 1.04 | locus YDR363W, strain ESC2, hits give low values 0.991 | locus YDR388W, hits give low values 0.993 | locus YDR392W, strain spt3, hits give low values 0.987 | locus YDR502C, strain sam2, hits give low values 1.01 | locus YEL003W, strain gim4, hits give low values 1.01 | locus YEL037C, strain rad23, hits give low values 1.02 | locus YEL061C, strain CIN8 (second series), hits give low values 1.03 | locus YEL061C, strain CIN8, hits give low values 0.995 | locus YER002W, strain NOP16, hits give low values 0.994 | locus YER015W, strain faa2, hits give low values 1.01 | locus YER016W, strain bim1, hits give low values 1.03 | locus YER110C, hits give low values 0.988 | locus YER111C, strain swi4, hits give low values 1.03 | locus YER155C, strain BEM2 (second series), hits give low values 1.03 | locus YER155C, strain BEM2, hits give low values 0.994 | locus YER167W, strain BCK2, hits give low values 0.989 | locus YFR010W, strain ubp6, hits give low values 1.02 | locus YGL078C, strain dbp3, hits give low values 1 | locus YGL086W, strain mad1, hits give low values 1 | locus YGL167C, strain pmr1, hits give low values 1.02 | locus YGL173C, strain kem1, hits give low values 1.04 | locus YGL227W, strain vid30, hits give low values 1.04 | locus YGL240W, strain doc1, hits give low values 1.03 | locus YGL248W, strain PDE1, hits give low values 1 | locus YGL253W, strain hxk2, hits give low values 1.02 | locus YGR078C, strain PAC10, hits give low values 0.989 | locus YGR135W, strain pre9, hits give low values 0.994 | locus YGR229C, strain SMI1, hits give low values 0.997 | locus YGR252W, strain gcn5, hits give low values 1.11 | locus YHR013C, strain ard1, hits give low values 1.05 | locus YHR027C, strain rpn1, hits give low values 1.05 | locus YHR030C, strain SLT2, hits give low values 0.981 and 1 | locus YHR079C, strain IRE1 (second series), hits give low values 0.984 | locus YHR079C, strain IRE1, hits give low values 0.989 | locus YHR094C, strain hxt1, hits give low values 0.977 | locus YHR129C, strain ARP1, hits give low values 0.993 | locus YHR142W, strain chs7, hits give low values 1.02 | locus YHR200W, strain rpn10, hits give low values 0.992 | locus YIL066C, strain RNR3, hits give low values 0.997 | locus YIL073C, strain SPO22, hits give low values 0.926 | locus YIL125W, strain kgd1, hits give low values 0.984 | locus YIR030C, strain dcg1, hits give low values 1 | locus YJL092W, strain hpr5, hits give low values 1.02 | locus YJL095W, strain BCK1 (second series), hits give low values 1.01 | locus YJL095W, strain BCK1, hits give low values 0.972 and 1.01 | locus YJL115W, strain asf1, hits give low values 1.04 | locus YJL129C, strain trk1, hits give low values 1.04 | locus YJL134W, strain LCB3, hits give low values 0.995 | locus YJL154C, strain vps35, hits give low values 1.02 | locus YJL164C, strain tpk1, hits give low values 1.02 | locus YJL166W, strain qcr8, hits give low values 1.02 | locus YJL168C, strain set2, hits give low values 0.983 | locus YJL187C, strain SWE1 (second series), hits give low values 0.979 | locus YJL187C, strain SWE1, hits give low values 1.02 | locus YJR043C, strain POL32, hits give low values 0.988 | locus YJR066W, strain TOR1, hits give low values 0.95
